± gives the standard deviation.
Tested on: MILI (PIWIL2) piRISC loaded with piRNA #1 (26 nt)
Test: pre-steady-state target cleavage rate (min^-1); guide: piRNA #1 5'p-UGAGGUAGUAGGUUGUAUAGUAUCCA; MIWI and MILI are mouse PIWI proteins and EfPiwi is from a freshwater sponge; tags in brackets are library labels; higher = faster piRNA-guided slicing of the target
Details: auxiliary factor: 500 nM mouse GTSF1
In short: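 Cleave-'n-Seq reactions paired 0.1 nM transcribed, DNA-blocked target RNA library with 1 nM active affinity-purified piRISC holding one synthetic guide, plus or minus 500 nM GTSF1 partner protein, in HEPES–potassium acetate buffer at 33 °C for 0–8 or 0–960 min. After sequencing of uncleaved targets and normalisation to depth and weakly complementary targets, the pre-steady-state cleavage rate was taken from a burst-and-steady-state fit. Three trials were pooled, and k3 was capped at 0.0001 min^-1.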

Question: With GGAGUGGAUAGUAUACUACCUACUACCUCA as the sequence, how does the “pre-steady-state target cleavage rate” value read?
Answer: 0.113 ± 0.0097

Question: Which “pre-steady-state target cleavage rate” value does the source give for GGAGACCUAUGUAUACAAACUACUACCUCA here?
Answer: 0.111 ± 0.012

Question: Which “pre-steady-state target cleavage rate” value does the source give for GGAGACCAUACUAUACAACCUACAACCACA here?
Answer: 0.0647 ± 0.017

Question: GGAGACCUAUGUAUACAACCUACUGCCUCA was tested. Which “pre-steady-state target cleavage rate” value did it give?
Answer: 0.0511 ± 0.0081

Question: GGAGACCUAUGUAUACAACGUUCUACCUCA was tested. Which “pre-steady-state target cleavage rate” value did it give?
Answer: 0.00392 ± 0.0018

Question: Which “pre-steady-state target cleavage rate” value does the source give for GGAGACCUAUCUAUACAAGCUAGUACCUCA here?
Answer: 0.107 ± 0.017

Question: Which “pre-steady-state target cleavage rate” value does the source give for GGAGACCUAUGAUAACAACCUACUAUCCUCA here?
Answer: 0.00426 ± 0.003

Question: For “GGAGACCUAUGAUAACAACCUACUACCUCA [g2:g16:cont:t1A]”, which “pre-steady-state target cleavage rate” value is on record?
Answer: 0.00406 ± 0.003

Question: Which “pre-steady-state target cleavage rate” value does the source give for GGAGACCUAACUAUACAACCUACAACCACA here?
Answer: 0.0203 ± 0.012

Question: For GGAGACCUAUGAUAUGAAACCUACUACCUCA, which “pre-steady-state target cleavage rate” value is on record?
Answer: 0.00314 ± 0.0026

Question: Which “pre-steady-state target cleavage rate” value does the source give for GGAGACGAUACAUAACAACCUACUACCUCA here?
Answer: 0.114 ± 0.013

Question: With GGAGACCUAAGUAUACAAGCUACUACCUCA as the sequence, how does the “pre-steady-state target cleavage rate” value read?
Answer: 0.124 ± 0.011

Question: For GGAGACCAUACUAAACAACCUACUAGCUCA, which “pre-steady-state target cleavage rate” value is on record?
Answer: 0.165 ± 0.03

Question: GGAGACCAUACUAUACAACCUAUACCUCA was tested. Which “pre-steady-state target cleavage rate” value did it give?
Answer: 0.016 ± 0.0051

Question: How did the “pre-steady-state target cleavage rate” value turn out when GGAGACCUAUGAUAUGUUCGUACUACCUGA was run?
Answer: < 0.0001

Question: Which “pre-steady-state target cleavage rate” value does the source give for GGAGACCUAUGAUAUCAACCUACUUACCUCA here?
Answer: 0.00342 ± 0.0024

Source: the supplement of paper PMC10338343
